# In PubChem BioAssay (NCI):
# The panel holds about 83,000 compounds, 20% with a hit somewhere; the sample as a whole holds those more often.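 For each line, cells grew in 96-well plates with the test compound present at a single concentration for 48 hours.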 Unmarked numbers belong to inactive results. Active and inactive are the calls of the source. Rule for the calls: active = growth percent below 10; inactive = the rest.
# System: HL-60(TB) leukemia
# Assay: NCI-60 one-dose screen, 48 h (100 = growth as untreated, 0 = no growth, -100 = all killed)
# Conditions: 10 µM unless noted
row,Structure (SMILES),growth
1,C[n+]1c2ccccc2c(Nc2ccc(N3CCCCC3)cc2)c2[nH]c3ccccc3c21,-55.6% (active)
2,Cc1ccccc1N1C(=O)c2cc(S(N)(=O)=O)c(Cl)cc2NC1C (centres undefined),87.9%
3,Cc1ccc(S(=O)(=O)NN/C(N)=N\S(=O)(=O)c2cc(C)c(Cl)cc2SCc2ccccc2)cc1,83.6%
4,Fc1ccc(-c2nn3c(-c4cc(C(F)(F)F)cc(C(F)(F)F)c4)nnc3s2)cc1,92.2%
5,N#CC(C#N)=C(C#N)c1c[nH]c2ccccc12,72.9%
6,CSc1ncc2ncn(C3OC(CO)C(O)C3O)c2n1 (centres undefined),114%
7,N#C/C(=C\c1ccc(C(F)(F)F)cc1)c1cc2ccccc2[nH]1,89.3%
8,CC1=C(C(=O)/C=C/c2c[nH]c3ccccc23)C(c2ccccc2)NC(=S)N1 (centres undefined),99.5%
9,Clc1ccc(Nc2nc(Nc3ccc(Cl)cc3)nc(Nc3ccc(-c4cc(-c5cccc(Cl)c5)on4)cc3)n2)cc1,-50% (active)
10,C/C(Cc1ccccc1)=N\O,13.8%
11,COc1ccc(/C=C(\C#N)c2cc3ccccc3n2S(C)(=O)=O)cc1,89.6%
12,c1cc(-c2nnc(SSc3ncnc4nc[nH]c34)o2)ccn1,18%
13,C[C@@H]1O[C@@H](O[C@@H]2C[C@H](c3ccc4c(c3O)C(=O)C3=C(C4=O)[C@@]4(O)C(=O)C[C@](C)(O)C[C@@]4(O)C=C3)O[C@H](C)[C@H]2O)C[C@H](O)[C@@H]1O,99.5%
14,N=C(N)c1ccc(-c2ccc(-c3cccs3)s2)cc1,-46.6% (active)
